Results taken from PubChem BioAssay (NCI).
Where “and” joins values, the source holds several entries; their conditions need not be identical. Identical values can stand only once. The panel holds about 79,000 compounds, 15% with a hit somewhere; the sample as a whole holds those more often. The source holds several records for some structures; these can differ, active in one and inactive in another. Calls of active or inactive are those of the source. No stated cut-off is given here; in the data, active means growth inhibition above about 70%; inactive means the rest.

Assays:
[1] = NCI Yeast Anticancer Drug Screen. Data for the wt1 strain (AID 149);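 further: 0% = growth of vehicle-treated wt1 cultures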; settings: S. cerevisiae wt1 strain (SPY 50644) growth inhibition, stronger effect = higher value
Summary of the method: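 wt1 yeast, compound-treated; % growth inhibition vs vehicle control.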

[2] = NCI Yeast Anticancer Drug Screen. Data for the rad50EPP+ strain (AID 151);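 further: 0% = growth of vehicle-treated control cultures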; settings: S. cerevisiae rad50 mutant strain, stronger effect = higher value
Summary of the method: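 In this screen, rad50EPP+ yeast were exposed to compounds. Growth inhibition was scored against vehicle-treated controls.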

[3] = NCI Yeast Anticancer Drug Screen. Data for the rad50 strain (AID 155);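 further: 0% = growth of vehicle-only cultures of the same strain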; settings: S. cerevisiae rad50 strain growth inhibition, stronger effect = higher value
Summary of the method: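 Genetically altered yeast (DNA repair pathway); compound treatment; growth inhibition vs vehicle ctrl.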

[4] = NCI Yeast Anticancer Drug Screen. Data for the mec2-1 strain (AID 157); settings: S. cerevisiae mec2-1 strain, stronger effect = higher value
Summary of the method: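 Vehicle-treated cultures served as reference for growth inhibition of compound-exposed mec2-1 yeast.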

[5] = NCI Yeast Anticancer Drug Screen. Data for the rad14 strain (AID 159);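 further: 0% = growth of vehicle-treated control cultures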; settings: S. cerevisiae rad14 strain growth inhibition, stronger effect = higher value
Summary of the method: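 Test compounds were applied to a repair-deficient yeast strain. Its growth was then compared with that of cultures given vehicle alone, and inhibition was expressed relative to those controls.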

[6] = NCI Yeast Anticancer Drug Screen. Data for the sgs1 mgt1 strain (AID 161);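 further: 0% = growth of cultures given vehicle only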; settings: S. cerevisiae sgs1 mgt1 strain, stronger effect = higher value
Summary of the method: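 Read-out: growth inhibition vs vehicle controls. Cells: mutant yeast strain deficient in DNA damage repair.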

[7] = NCI Yeast Anticancer Drug Screen. Data for the CLN2oe strain (AID 163);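 further: 0% = growth of vehicle-only control cultures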; settings: S. cerevisiae CLN2oe strain, stronger effect = higher value
Summary of the method: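 Inhibition relative to vehicle-treated yeast is reported. Cells: strain with genetic alteration in cell-cycle control, grown with compound.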

[8] = NCI Yeast Anticancer Drug Screen. Data for the cln2 rad14 strain (AID 165);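 further: 0% = growth equal to vehicle treated cultures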; settings: S. cerevisiae cln2 rad14 strain, stronger effect = higher value
Summary of the method: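 Each compound was tested on cln2 rad14 yeast. Inhibition of growth was calculated against vehicle-exposed controls.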

[9] = NCI Yeast Anticancer Drug Screen. Data for the bub3 strain (AID 167); settings: S. cerevisiae bub3 mutant strain, stronger effect = higher value
Summary of the method: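 Yeast carrying a defined mutation is treated with each compound, and growth is compared with that of vehicle-exposed cells to give inhibition.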

[10] = NCI Yeast Anticancer Drug Screen. Data for the wt2 strain (AID 169);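 further: 0% = growth of vehicle-treated yeast cultures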; settings: S. cerevisiae wt2 strain growth inhibition, stronger effect = higher value
Summary of the method: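 Inhibition of yeast growth was determined after compound treatment, normalised to controls receiving only vehicle.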

[11] = NCI Yeast Anticancer Drug Screen. Data for the mlh1 strain (AID 171);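 further: 0% = growth of vehicle-treated control cultures of the same strain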; settings: S. cerevisiae mlh1 strain growth inhibition, stronger effect = higher value
Summary of the method: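 Vehicle-normalised growth inhibition of a repair- or checkpoint-altered yeast strain following compound treatment.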

[12] = NCI Yeast Anticancer Drug Screen. Data for the sgs1 strain (AID 173);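 further: 0% = growth of vehicle-only control cultures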; settings: S. cerevisiae sgs1 mutant, stronger effect = higher value
Summary of the method: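 Screen format: yeast with repair or checkpoint alterations, compound exposure, growth read relative to vehicle.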

[13] = NCI Yeast Anticancer Drug Screen. Data for the mlh1 rad18 strain (AID 175); settings: S. cerevisiae mlh1 rad18 strain growth inhibition, stronger effect = higher value
Summary of the method: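 Vehicle-treated cultures served as the reference for growth inhibition in a yeast strain carrying DNA damage repair alterations exposed to each compound.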

[14] = NCI Yeast Anticancer Drug Screen. Data for the rad18 strain (AID 177); settings: S. cerevisiae rad18 mutant growth inhibition, stronger effect = higher value
Summary of the method: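 Test articles were incubated with altered yeast defective in DNA damage repair. Results are given as inhibition of growth versus vehicle.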

[15] = at 5.0 µM (retest, dose inferred, filed as 0.5)
[16] = at 50.0 µM (retest, dose inferred, filed as 5.0)

Measured: growth inhibition

CC1CC(C)CC(C)C(O)/C(C#N)=C/C=C/CC(C2CCCC2C(=O)O)OC(=O)CC(O)C(C)C1 (configuration not stated)
active: [1]; at 1.2 µM 97% | [1]; at 3.7 µM 99% | [1]; at 11.0 µM 99% | [1]; at 33.0 µM 99% | [1]; at 100.0 µM 98% | [2]; at 33.0 µM 93% | [2]; at 100.0 µM 97% | [3]; at 1.2 µM 94% | [3]; at 3.7 µM 97% | [3]; [15] 98% | [3]; at 11.0 µM 97% | [3]; at 33.0 µM 97% | [3]; [16] 98% | [3]; at 50.0 µM 92.6% | [3]; at 100.0 µM 97% | [4]; at 1.2 µM 96% | [4]; at 3.7 µM 98% | [4]; [15] 99% | [4]; at 11.0 µM 98% | [4]; at 33.0 µM 98% | [4]; [16] 99% | [4]; at 50.0 µM 94.5% | [4]; at 100.0 µM 98% | [5]; at 1.2 µM 98% | [5]; at 3.7 µM 98% | [5]; at 11.0 µM 98% | [5]; at 33.0 µM 99% | [5]; at 100.0 µM 98% | [6]; at 50.0 µM 93.7% | [7]; at 1.2 µM 86% | [7]; at 3.7 µM 96% | [7]; at 11.0 µM 97% | [7]; at 33.0 µM 97% | [7]; at 100.0 µM 97% | [8]; at 50.0 µM 92.4% | [9]; at 1.2 µM 93% | [9]; at 3.7 µM 98% | [9]; at 11.0 µM 98% | [9]; at 33.0 µM 98% | [9]; at 50.0 µM 93.3% | [9]; at 100.0 µM 98% | [10]; at 1.2 µM 90% | [10]; at 3.7 µM 100% | [10]; at 11.0 µM 99% | [10]; at 33.0 µM 99% | [10]; at 100.0 µM 98% | [11]; at 1.2 µM 90% | [11]; at 3.7 µM 98% | [11]; at 11.0 µM 98% | [11]; at 33.0 µM 98% | [11]; at 100.0 µM 98% | [12]; at 1.2 µM 95% | [12]; at 3.7 µM 97% | [12]; at 11.0 µM 98% | [12]; at 33.0 µM 97% | [12]; at 100.0 µM 97% | [13]; [15] 98% | [13]; [16] 98% | [13]; at 50.0 µM 91.6% | [14]; at 1.2 µM 96% | [14]; at 3.7 µM 97% | [14]; at 11.0 µM 98% | [14]; at 33.0 µM 97% | [14]; at 100.0 µM 97%
inactive: [2]; at 1.2 µM -17% | [2]; at 3.7 µM 21% | [2]; at 11.0 µM 68% | [6]; [15] 15% | [6]; [16] 2% | [8]; [15] 8% | [8]; [16] -20% | [9]; [15] 10% | [9]; [16] -7%

O=[N+]([O-])c1c(Cl)sc(Cl)c1[N+](=O)[O-]
active: [3]; [15] 99% | [3]; [16] 99% | [3]; at 50.0 µM 99.7% | [4]; [15] 100% | [4]; [16] 100% | [4]; at 50.0 µM 99.7% | [6]; [15] 99% | [6]; [16] 99% | [6]; at 50.0 µM 99.5% | [8]; [15] 99% | [8]; [16] 99% | [8]; at 50.0 µM 99.8% | [9]; [15] 100% | [9]; [16] 100% | [9]; at 50.0 µM 99.7% | [13]; [15] 99% | [13]; [16] 99% | [13]; at 50.0 µM 99.7%

N#C[S-].[Ce+3].c1ccc(-c2ccccn2)nc1.c1ccc(-c2ccccn2)nc1.c1ccc(-c2ccccn2)nc1
active: [3]; [16] 98% | [3]; at 50.0 µM 91.5% | [4]; [16] 99% | [4]; at 50.0 µM 94% | [6]; [16] 99% | [6]; at 50.0 µM 92.9% | [8]; [16] 93% | [8]; at 50.0 µM 91.5% | [9]; [16] 98% | [9]; at 50.0 µM 92.3% | [13]; [16] 98% | [13]; at 50.0 µM 91.4%
inactive: [3]; [15] 63% | [4]; [15] 43% | [6]; [15] 51% | [8]; [15] 31% | [9]; [15] 55% | [13]; [15] 63%

CCN(CC)C(=S)S
28% (inactive) and 99.5% (active): [4]; at 50.0 µM
active: [3]; [16] 99% | [4]; [16] 99% | [6]; [16] 99% | [8]; [16] 99% | [9]; [16] 99% | [13]; [15] 75% | [13]; [16] 99%
inactive: [3]; [15] 66% | [4]; [15] 66% | [6]; [15] 58% | [8]; [15] 8% | [9]; [15] 65%
21.3% (inactive) and 98.8% (active): [8]; at 50.0 µM
34.9% (inactive) and 99.5% (active): [6]; at 50.0 µM
26.8% (inactive) and 99.5% (active): [13]; at 50.0 µM
8.05% (inactive) and 99.5% (active): [9]; at 50.0 µM
48.6% (inactive) and 99.3% (active): [3]; at 50.0 µM

CC1CN=C(Nc2ccccc2)S1 (configuration not stated)
active: [3]; [15] 100% | [3]; [16] 100% | [3]; at 50.0 µM 78.5% | [6]; at 50.0 µM 89.2% | [8]; at 50.0 µM 90.3% | [9]; at 50.0 µM 87.4% | [13]; [15] 100% | [13]; [16] 100% | [13]; at 50.0 µM 81.6%
inactive: [1]; at 1.2 µM -15% | [1]; at 3.7 µM -5% | [1]; at 11.0 µM -21% | [1]; at 33.0 µM -25% | [1]; at 100.0 µM -32% | [2]; at 1.2 µM -52% | [2]; at 3.7 µM -46% | [2]; at 11.0 µM -49% | [2]; at 33.0 µM -72% | [2]; at 100.0 µM -54% | [3]; at 1.2 µM -5% | [3]; at 3.7 µM 12% | [3]; at 11.0 µM -7% | [3]; at 33.0 µM 3% | [3]; at 100.0 µM -17% | [5]; at 1.2 µM -49% | [5]; at 3.7 µM -54% | [5]; at 11.0 µM -58% | [5]; at 33.0 µM -51% | [5]; at 100.0 µM -41% | [6]; [15] 2% | [6]; [16] 6% | [7]; at 1.2 µM -14% | [7]; at 3.7 µM -15% | [7]; at 11.0 µM -7% | [7]; at 33.0 µM -2% | [7]; at 100.0 µM 10% | [8]; [15] 16% | [8]; [16] 37% | [9]; at 1.2 µM -26% | [9]; at 3.7 µM -20% | [9]; [15] 26% | [9]; at 11.0 µM -41% | [9]; at 33.0 µM -25% | [9]; [16] 9% | [9]; at 100.0 µM -46% | [10]; at 1.2 µM -31% | [10]; at 3.7 µM -15% | [10]; at 11.0 µM -21% | [10]; at 33.0 µM -24% | [10]; at 100.0 µM -13% | [11]; at 1.2 µM -8% | [11]; at 3.7 µM -7% | [11]; at 11.0 µM -14% | [11]; at 33.0 µM -32% | [11]; at 100.0 µM -24% | [12]; at 1.2 µM -29% | [12]; at 3.7 µM -36% | [12]; at 11.0 µM -40% | [12]; at 33.0 µM -23% | [12]; at 100.0 µM -40%
